The record followed here is PubChem BioAssay AID1851 (National Center for Advancing Translational Sciences (NCATS), 2009).

Molecules are shown by their SMILES. Among all 16,000 compounds or so, about 5,800 (36%) were called active. Inconclusive results (about 23%) are left out. Some of the results follow. A number with no mark means an inactive call. The call rests on the fitted dose curve; in most records, active means well fitted curve in the direction sought with a large enough effect; inconclusive means small, poorly fitted or top-dose-only effect, or effect the other way; inactive means no such curve, though single readings can be large or run the other way.

The term AC50 denotes the concentration giving half of the maximal activity seen.
On the % scale 0 is the no-effect control and ±100 the full control effect.

The assay deals with Cytochrome P450 2C19 (Homo sapiens) (UniProt P33261). Kind of assay: Cytochrome panel assay with activity outcomes. As to conditions: recombinant CYP, pro-luciferin dealkylation, luminescence, p450-cyp2c19; series mostly up to 57.1 µM.
Cytochrome P450 2C19 (Homo sapiens), sequence (P33261 whole entry, looked up): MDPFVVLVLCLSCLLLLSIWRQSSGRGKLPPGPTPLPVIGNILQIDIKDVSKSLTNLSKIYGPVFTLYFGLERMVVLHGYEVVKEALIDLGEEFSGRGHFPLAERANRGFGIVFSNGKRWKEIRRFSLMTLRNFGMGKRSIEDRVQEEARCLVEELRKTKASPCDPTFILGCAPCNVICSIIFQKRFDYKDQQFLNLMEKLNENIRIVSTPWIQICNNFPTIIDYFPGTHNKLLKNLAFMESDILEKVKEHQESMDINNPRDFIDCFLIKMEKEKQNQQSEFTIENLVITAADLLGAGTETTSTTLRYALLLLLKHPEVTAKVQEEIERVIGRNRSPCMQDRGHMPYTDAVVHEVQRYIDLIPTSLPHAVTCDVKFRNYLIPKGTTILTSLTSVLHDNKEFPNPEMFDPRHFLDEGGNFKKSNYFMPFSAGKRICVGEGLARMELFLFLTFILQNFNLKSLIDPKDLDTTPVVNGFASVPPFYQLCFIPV
With `NC(=O)N1c2ccccc2C=Cc2ccccc21`, the activity, negative = inhibition is -26.8% [at 25.6 µM].
For the molecule `O=C(O)[C@H](CCc1ccccc1)N1C(=O)c2ccccc2C1=O`, the activity, negative = inhibition was -17.1% [at 11.4 µM].
Consider `Oc1c(Br)cc(Br)cc1CN(Cc1cc(Br)cc(Br)c1O)C1CCCCC1`, for which the AC50 was 0.316 µM (active).
Take `CN[C@@H]1NC(=O)c2ccccc2N1Cc1ccc(F)cc1`: the activity, negative = inhibition was -2.68% [at 11.4 µM].
Same read-out and setting: then `C/C(CCN1CCCCc2nc(C)c(C)cc21)=N\O[C@@H](C)CN1CCCCc2nc(C)c(C)cc21`, with 42.7% [at 11.4 µM].
For `O=S1(=O)[C@H]([C@H]2CC3c4ccccc4C2c2ccccc23)[C@@H](N2CCCCC2)[C@@H]1c1ccccc1`, the AC50 is 2.51 µM (active).
Take `Cn1cccc1C(=O)N1CCC2(CCN(C(=O)Nc3cccc(F)c3)CC2)CC1`: the AC50 entry was “inactive”.
On the same count and under the same terms, the value for `CS/C(N)=N/N=C/c1ccc([N+](=O)[O-])cc1` was 14.1 µM (active).
On the same count and under the same terms, then `Cc1cc2nc(-c3ccc(SCC(=O)N4CCc5ccccc54)nc3)[nH]c2cc1C`, with 3.98 µM (active).
Take `COc1cc(-c2ccc(=O)[nH]n2)ccc1OC(F)F`: the activity, negative = inhibition was -35% [at 25.6 µM].
As to `Cc1ccc(-n2c(C)nc3c(cnn3-c3ccc(F)cc3)c2=O)cc1C`, the AC50 was 22.4 µM (active).
Take `CN(C)c1ccc(-c2noc(C3CCN(S(=O)(=O)c4cccc(C(=O)O)c4)CC3)n2)cc1`: the AC50 entry is “inactive”.
As for `COCCn1c(=O)c(-c2cn(C)c3ccccc23)nc2cnc(OCc3ccccc3)nc21`, the AC50 entry was “inactive”.
In the case of `CCOc1ccc2nc(N3CCCCCC3)sc2c1`, the AC50 is 3.98 µM (active).
Same read-out and setting: then `CC1CCC(C(C)C)C(OCC(O)CN2CCN(Cc3ccccc3)CC2)C1` (centres undefined), with 3.55 µM (active); and `Cc1cccc(CNc2cc(-c3ccccc3Cl)ncn2)c1`, with 10 µM (active).
Still for that read-out and setting: the value for `CC(C)CC1CC(=O)OC1(C)C(=O)CSc1nc2ccccc2s1` (centres undefined) was 7.94 µM (active); that for `O=C1N(c2ccccc2)c2ccccc2C1(Cc1ccncc1)Cc1ccncc1` was 0.2 µM (active); that for `Cc1ccc(N(Cc2ccccc2)Cc2ccccc2)cc1` was 2 µM (active).
On to `O=C(Cc1ccccc1)NC(NCCc1ccccc1)C(Cl)(Cl)Cl` (centres undefined), for which the AC50 was 0.794 µM (active).
As to `Cc1ccc(NC(=O)CC2CS(=O)(=O)CC2CC(=O)Nc2ccc(C)c(C)c2)cc1C` (centres undefined), the AC50 entry is “inactive”.
The same measure, in the same setting: then `COC(=O)c1sccc1NC(=O)CSc1cc(Cl)ccc1Cl`, with 2.82 µM (active); and `CCn1c(=O)[nH]c2ccccc2c1=O`, with “inactive”.
For `O=C1[C@H]2CCn3c(=O)n(-c4ccccc4)c(=O)n3[C@H]2[C@H](O)[C@H]2O[C@@H]12`, the activity, negative = inhibition is -1.55% [at 11.4 µM].
With `COCCn1c(=O)c(-c2cccs2)nc2cnc(Oc3ccccc3)nc21`, the AC50 is 10 µM (active).
